Laboratory results published in PubChem BioAssay AID686970 (National Center for Advancing Translational Sciences (NCATS), 2013).
Screen size: about 360,000 compounds; about 6,000 (1.7%) were called active. Another 8% or so got no clear call; they are omitted. Calls come from the whole dose curve; as a rule, active = well fitted cell-killing curve with a large enough effect; inconclusive = small, poorly fitted or top-dose-only effect, or effect the other way; inactive = flat fitted curve, though single readings scatter. The entries come from a sample that favours actives as a whole. Where a call stands in place of a potency, no number is given.

Assay: qHTS for induction of synthetic lethality in tumor cells producing 2HG: qHTS for the HT-1080-NT fibrosarcoma cell line; note: nearly all actives have a fitted effect of over 55% in size
Settings: HT-1080-NT fibrosarcoma viability, CellTiter-Glo ATP luminescence, 48 h; series mostly up to 46.1 µM
Source text: Unbiased genomic sequencing for 22 glioma genomes found recurrent mutation of IDH1 on chromosome 2q33, a gene encoding the cytosolic isoform of IDH1 associated with the tricarboxylic acid cycle (TCA) that catalyzes the oxidative decarboxylation of isocitrate, yielding alpha-ketoglutarate and CO2 via NADP+ to NADPH conversion. Subsequent studies confirmed the recurrent IDH mutations in up to 70% of secondary gliomas and in 10% of AML cases. In addition, the somatic mutation of cancer-associated IDH1 is a point mutation resulting in various amino-acid substituents at Arginine132 (IDH1 R132), a key residue found in the enzyme's active site that when mutated, results in the loss-of-function in metabolizing isocitrate but confers a gain-of-function to produce the oncometabolite 2-hydroxyglutarate (2HG). This in effect defines IDH1 as an oncogene and provides an extraordinary opportunity to discover chemical probes against mutant IDH1 that may translate into much needed new therapies for glioma and AML patients.
This assay aims to perform a synthetic lethal screen for chemical probes specific for 2HG-producing tumor cells using matched paired cell lines (1) HT-1080-NT fibrosarcoma cell line that overproduces 2HG and (2) HT-1080-IDH1KD cell line which has IDH1 expression knocked-down. Desirable compounds are toxic to the NT fibrosarcoma cells but not to the IDH1KD cell line. The data in this AID corresponds to the results of the qHTS against the HT-1080-NT fibrosarcoma cell line.
[1] Dang L, Jin S, Su SM. IDH mutations in glioma and acute myeloid leukemia. Trends of Mol Med. 2010; 16(9): 387-97.
[2] Dang L et al. Cancer-associated IDH1 mutations produce 2-hydroxyglutarate. Nature. 2010; 465(7300):966.
NIH Molecular Libraries Probe Production Centers Network [MLPCN]
NIH Chemical Genomics Center [NCGC]
Assay Submitter (PI): Lenny Dang Ph.D., Agios Pharmaceuticals
Suspensions of trypsinized HT-1080-NT cells were dispensed into white, tissue culture-treated, solid 1536-well plates at 5uL/well (750 cells/well final concentration) in RPMI medium supplemented with 5% FBS. Plates were incubated at 37 degrees C for 2 hours, after which 23 nL of compounds or DMSO were delivered to each well using a pin tool. Plates were then incubated at 37 degrees C for an additional 48 hours. CellTiter-Glo viability reagent (Promega) was dispensed into wells (2.5uL/well) and incubated at room temperature for 10 minutes. The plates were measured on a PerkinElmer ViewLux plate reader for luminescent signal (clear filter, 1 sec exp). DMSO-treated control wells and media-only (no cells) control wells were used to normalize %Activity of identified toxic compounds; DMSO-treated wells corresponded to 0%Activity (100% viability), while media-only controls were used to normalize 100%Activity (0% viability).
Concentration-response curves were fitted to the signals arising from the resulting luminescence. The concentration-effect curves were then classified based on curve quality (r2), response magnitude and degree of measured activity, and compounds were subsequently categorized based on their curve class.
Potency is the fitted concentration of half-maximal effect.

Row | SMILES | Potency
1 | O=c1c2ccccc2nc(/C=C/c2ccc(F)cc2)n1-c1ccccc1O | 23.1 µM (active)
2 | O=P(OC1=CCCCC1)(c1ccccc1)c1ccccc1 | inactive
3 | CCOC(=O)CNC(=O)N1Cc2cc(N3CCCCC3)ccc2-n2nncc2C1 | inactive
4 | O=c1[nH]c2ccccc2n1C1CCN(C(c2ccccc2)c2nnnn2Cc2ccccc2)CC1 (configuration not stated) | 13 µM (active)
5 | CCN(N=Nc1nonc1OC)c1nonc1OC | inactive
6 | CC1CCCN1CCC(C(N)=O)(c1ccccc1)c1ccccc1 (configuration not stated) | inactive
7 | CCOC(=O)c1cccc(C2=C(CNC(=O)c3ccncc3)[C@H]3CC[C@@H](C2)N3Cc2ccccc2)c1 | inactive
8 | CCOc1cccc(=NC2CCCCC2)c2c(C)[nH]c(C)c12 | 20.6 µM (active)
9 | CC(=O)NCC1=C(c2ccc3ccccc3c2)C[C@@H]2CC[C@H]1N2Cc1ccco1 | inactive
10 | CC(C)CN1Cc2cc(N3CCCCC3)ccc2-n2nncc2C1 | inactive
11 | O=c1c2ccccc2nc(/C=C/c2ccco2)n1-c1ccccc1O | inactive
12 | CCN1C(=O)NC(=O)C2(CCCC2)C1=O | inactive
13 | c1ccc(C(CN2CCCCC2)c2ccccc2)cc1 | inactive
14 | O=c1[nH]c(O)c(C=Nc2cc(F)cc(F)c2)c(=O)[nH]1 | inactive
15 | COC1=CC=C2[C@H]3Cc4ccc(OC)c5c4[C@@]2(CCN3C)C1O5 (some centres not stated) | inactive
16 | S=C(NCCc1ccccc1)N1Cc2cc(N3CCOCC3)ccc2-n2nncc2C1 | inactive
17 | c1cc2c(c(NC3=NCCCS3)c1)CCCC2 | inactive
18 | CC[C@H]1CC2CN3CCc4c([nH]c5ccccc45)C(C(=O)OC)(C2)C13 (some centres not stated) | inactive
19 | C[C@@H]1C[C@@H]2O[C@H]2/C=C\C=C\C(=O)Cc2c(Cl)c(O)cc(O)c2C(=O)O1 | 8.2 µM (active)
20 | CCOP(=S)(OCC)C(O)CCCCCn1c(=O)c(F)cn(C2CCCO2)c1=O (configuration not stated) | inactive
21 | COc1cc(C2c3cc4c(cc3C(O)C3COC(=O)C23)OCO4)cc(OC)c1OC (configuration not stated) | 0.0058 µM (active)
22 | COc1ccc(NC(=O)N2Cc3ccccc3-n3nncc3C2)cc1 | inactive
23 | CC(=O)c1c(O)n(C2CCCCCC2)c(=O)[nH]c1=O | inactive
24 | CC1=CC(=Cc2sc3ccccc3[n+]2C)C=C(C)O1 | 8.2 µM (active)
25 | CSCCC(c1nnnn1C(C)(C)C)N1CCC(n2c(=O)[nH]c3ccccc32)CC1 (configuration not stated) | inactive
26 | Cc1ccc(Cn2nnnc2CN2CCC(n3nnc4ccccc43)CC2)cc1 | inactive
27 | C[C@]12CCC3C(CC[C@H]4C[C@@H](O)CC[C@]34C)C1CC[C@@H]2O (some centres not stated) | inactive
